# Measurements taken from PubChem BioAssay (NCATS).
# Records with an inconclusive call do not appear. The source made the active and inactive calls. Calls come from the whole dose curve; as a rule, active = well fitted inhibition curve with a large enough effect; inconclusive = small, poorly fitted or top-dose-only effect; inactive = flat fitted curve, though single readings scatter.
# System: NIH3T3
# Test: Cytotoxic Profiling of Annotated Libraries Using Quantitative High-Throughput Screening (AID 1296008); note: nearly all actives have a fitted effect of over 60% in size
# Conditions: Five cell lines viability, CellTiter-Glo ATP luminescence, 48-72 h; max response: active compounds read low
# Procedure, shortened: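 Compounds were pin-transferred onto cells and incubated 48 or 72 hr at 37 degree Celsius, 95% humidity. CellTiter-Glo was added, plates sat 10 min at room temperature, then ATP-coupled luminescence was imaged as the viability read-out.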
# % is set by controls: 0 for no effect and ±100 for the full control effect; potency is the fitted concentration of half-maximal effect.
Structure (SMILES),max response,Potency,outcome
Cc1ccnn1-c1ccc(C(=O)N2CCN(S(=O)(=O)c3ccc(Cl)c(C(F)(F)F)c3)CC2)cc1,-5.12% (inactive),–,–
Fc1ccc(N2CCCCC2)c(NC(=S)c2ccncc2)c1,-6.72% (inactive),–,–
O=C(Cc1c(F)cccc1F)Nc1cc(OCc2ccc(Cl)cc2)ccn1,-10.7% (inactive),–,–
CCN(c1cc(-c2ccc(CN3CCOCC3)cc2)cc(C(=O)NCc2c(C)cc(C)[nH]c2=O)c1C)C1CCOCC1,-11.7% (inactive),–,–
C/C=C(/C)C(=O)O[C@@H]1C[C@@H](OC(=O)CC(C)C)C2(C)C3C(=O)C=C(C)C2C3C1(C)C (stereo partly drawn),-2.22% (inactive),–,–
CCOc1cc(C(C)(C)C)ccc1C1=NC(C)(c2ccc(Cl)cc2)C(C)(c2ccc(Cl)cc2)N1C(=O)N1CCN(CCCS(C)(=O)=O)CC1 (stereo not drawn),–,9.2 µM (active),–
COc1ccc(S(=O)(=O)N2CCC[C@H]2C(=O)Nc2cc(C)cc(C)c2)cc1,0.512% (inactive),–,–
COc1cccc(-c2cc(F)ccc2C2Cc3nc(N)nc(C)c3C(=O)N2)n1 (stereo not drawn),–,0.058 µM (active),–
Nc1nccc(-c2c(-c3ccc(F)cc3)ncn2C2CCCCC2)n1,–,16.4 µM (active),–
COc1cc(O)c2c(c1)/C=C/C[C@H](O)[C@H](O)C(=O)/C=C\C[C@H](C)OC2=O,–,5.8 µM (active),–
CC(C)c1cc(-c2ccc(F)c3ccccc23)nc(N)n1,–,–,inactive
CNc1cccc(CCOc2ccc3c(c2)CN(CC(F)(F)F)C(=O)[C@H](CC(=O)O)C3)n1,–,0.116 µM (active),–
OC[C@H]1O[C@@H](OC/C=C/c2ccc(O)cc2)[C@H](O)[C@@H](O)[C@@H]1O,-11.1% (inactive),–,–
Cn1ccc(NC(=O)c2cc(Oc3ccc(C(=O)N4CCC4)c(F)c3)c3c(c2)OC(C)(C)C3)n1,4.11% (inactive),–,–
COc1ccc2nc3n[nH]c(C)c3c(NCCOCCO)c2c1,2.85% (inactive),–,–
CC(=O)Nc1cccc(Nc2ncnc(N3CCC(OCc4ccc(OC(F)(F)F)cc4)CC3)n2)c1C,-3.89% (inactive),–,–
C=C(C(=O)OC[C@H]1O[C@@H](OC(=O)/C=C/c2ccccc2)[C@H](O)[C@@H](O)[C@@H]1O)C(O)CO (stereo partly drawn),1.83% (inactive),–,–
COc1ccccc1C(=O)Nc1cc2c(cc1N1CCCC1)n(C)c(=O)n2C,-10.9% (inactive),–,–
Clc1cccc(COc2cncc(N3CCNCC3)n2)c1,-5.94% (inactive),–,–

Structure (SMILES),max response,Potency,outcome
CCOc1cn(-c2ccc(F)cc2C)nc1C(=O)Nc1ccc(Oc2ccnc3cc(OC)c(OC)cc23)c(F)c1,–,5.8 µM (active),–
O=C(Nc1ccccc1Br)NC1CCN(c2ccc(C(F)(F)F)cn2)C1 (stereo not drawn),-7.45% (inactive),–,–
C=CC(C)(O)CC/C=C(/C)COC(=O)C(C)C1CCC(C)(C=C)O1 (stereo not drawn),0.167% (inactive),–,–
Cc1noc(C)c1-c1cc(O)cc(C(O)c2ccccc2)c1 (stereo not drawn),–,10.3 µM (active),–
COc1cccc(NCCC2(c3ccccc3)CC(C)(C)OC(C)(C)C2)c1,-25% (inactive),–,–
Cc1c(OCc2cccc(-c3ccc(C(=O)O)cc3)c2)cc2c(c1C)C(=O)C(C1CCCC1)C2 (stereo not drawn),-4.46% (inactive),–,–
Cn1cc(-c2ccc(S(=O)(=O)n3ccc(/C=C/C(=O)Nc4ccccc4N)c3)cc2)cn1,–,4.61 µM (active),–
CC1(NC(=O)c2ccc(C#Cc3cccc(F)c3)cn2)COC1,-3.45% (inactive),–,–
O=C(NCCN1CCC(n2c(=O)[nH]c3ccccc32)CC1)c1cc2cc(F)ccc2[nH]1,–,–,inactive
CCN(Cc1cc(Nc2nc(C)cn3c(-c4cn[nH]c4)cnc23)sn1)C(C)(C)CO,–,0.461 µM (active),–
NC(=O)CCCSc1nc(N)nc(-c2c(Cl)cc3c4c(cccc24)COC3)n1,–,0.731 µM (active),–
Cc1c(C(=O)Nc2ccc(N3CCC(N4CCOCC4)CC3)c(C#N)c2)cnn1-c1ccc(Cl)cc1,–,0.366 µM (active),–
CCN1CCC[C@@H]1CNC(=O)c1ccc2c(c1)NC(=O)c1cccc(C)c1S2,–,–,inactive
O=C(CNC(=O)c1cccc(C(F)(F)F)c1)N[C@@H]1CCN(Cc2ccc(Cl)cc2)C1,-1.44% (inactive),–,–
CC(=O)NC(C)c1cnc(-c2cnc(Oc3ccc(OC(C)C)cc3)s2)s1 (stereo not drawn),0.946% (inactive),–,–
O=C(NNc1nc2cc(F)ccc2n2cccc12)c1cnccn1,–,4.11 µM (active),–
C[C@@H](Nc1ncnc2[nH]c(-c3ccc(O)cc3)cc12)c1ccccc1,–,14.6 µM (active),–
CC1=CC2/C=C(\C)CCC3OC(C)(C)OC3CCC(=O)C23C(=O)NC(CC(C)C)C3C1C (stereo not drawn),-3.16% (inactive),–,–
CC1(CO)CC2C(O)C3=C(CC(C)(O)C2C1)C(=O)OC3 (stereo not drawn),1.99% (inactive),–,–
